Each structure is given as a SMILES string. Records with an inconclusive call do not appear. Entries that show only a call come without a potency. Activity calls are given as the source filed them. Calls follow the shape of the dose curve; as a rule, active = well fitted inhibition curve with a large enough effect; inconclusive = small, poorly fitted or top-dose-only effect; inactive = flat fitted curve, though single readings scatter.

Calcium and integrin-binding protein 1 (Homo sapiens), sequence (Q99828 whole entry, looked up): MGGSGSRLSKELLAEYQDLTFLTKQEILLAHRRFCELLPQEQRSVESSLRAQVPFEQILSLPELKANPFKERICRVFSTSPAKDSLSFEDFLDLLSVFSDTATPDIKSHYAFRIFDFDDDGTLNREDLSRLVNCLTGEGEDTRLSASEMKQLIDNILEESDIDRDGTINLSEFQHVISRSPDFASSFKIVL

This assay deals with Calcium and integrin-binding protein 1 (Homo sapiens) (UniProt Q99828). Nature of the assay: Primary qHTS for Identification of Calcium Integrin Binding Protein 1 (CIB1) Competitor (AID 1508620).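 Also: GST tagged CIB1 binding a fluorescein labelled alphaIIb integrin peptide tracer; top concentration of the series differs between compounds.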 The following applies: CIB1-GST / FITC-alphaIIb peptide fluorescence polarization; series mostly up to 114 µM. In short, it runs like this:
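Fluorescence polarization competition: CIB1-GST (1 uM final) preincubated with compound 15 min at room temperature, then FITC-labeled alphaIIb peptide (100 nM final) added for another 15 min. Polarization read at Ex 480/Em 540.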
(Quantitative high-throughput screening tests each substance at several concentrations.)
`c1nc(NCC2CCCOC2)c2cc(-c3ccc4c(c3)OCO4)ccc2n1` (centres undefined): the Potency entry was “inactive”. Regarding `CCOc1ccc(CCNC(=O)c2cc3ccccc3n2Cc2ccc(Cl)c(F)c2)cc1OCC`, the Potency entry was “inactive”. Take `N#Cc1cccc(OC2=NS(=O)(=O)c3ccccc32)c1`: the Potency result was “inactive”.

On to `CCn1c2cc(C)sc2c2cnn(Cc3ccccc3F)c(=O)c21`, for which the Potency result is “inactive”. On to `Cc1ccc(-c2nccc(=O)n2CC(=O)NCCc2ccccc2)cc1`, for which the Potency result is “inactive”. With `Brc1ccc(-c2ccc(C3Nc4cccc5cccc(c45)N3)o2)cc1` the entry was “inactive”; with `O=C(NCC#CCSc1nnc(-c2cccc3ccccc23)o1)c1cccs1`, “inactive”; with `CC(=O)Nc1cccc(S(=O)(=O)N2CCN(S(=O)(=O)c3ccc4c(c3)OCCO4)CC2)c1`, “inactive”. As for `Oc1ccc(CNc2cc(C(F)(F)F)ccn2)c2cccnc12`, the Potency entry is “inactive”. For `Cc1ccc(CNc2ncnc3ccc(-c4ccc5c(c4)OCO5)cc23)s1`, the Potency result was “inactive”.

For the compound `CCNC(=O)c1ccc(-c2ccc3ncnc(NCC4CCCO4)c3c2)o1` (centres undefined), the Potency result was “inactive”.

`O=C1CCCC2=C1C1(CCCC1)N=C(Nc1nc3cc(Cl)ccc3o1)N2`: the Potency entry is “inactive”. With `COc1cccc(N2C(=O)c3ccccc3C2=O)n1`, the Potency result was “inactive”.

For the compound `O=C1Nc2ccccc2/C1=C\c1ccc(O)c(Cl)c1`, the Potency entry is “inactive”. For the compound `O=C(Nc1ncc(Cc2ccc(C(F)(F)F)cc2)s1)c1ccc(-c2ccccc2[N+](=O)[O-])o1`, the Potency result was “inactive”. As for `Cc1nc(CNc2ncnc3ccc(-c4ccoc4C)cc23)cs1`, the Potency result is “inactive”. Regarding `C[C@@H](O)c1ccc(-c2ccc3ncnc(NCc4cccs4)c3c2)o1`, the Potency result is “inactive”. For `Cc1ccc2nc3sc(C(=O)NCCc4cccnc4)cc3cc2c1`, the Potency entry is “inactive”. With `CC1=C(C(=O)NC2CCCCC2)C(c2ccccc2Br)N=C(Nc2nc3ccccc3o2)N1` (centres undefined), the Potency entry is “inactive”. Regarding `Nc1cccc(CNc2ccc(S(=O)(=O)Nc3nccs3)cc2)c1O`, the Potency result is “inactive”.

For the compound `COc1cccc(C2=Nn3c(nnc3-c3ccc(OC)cc3OC)SC2)c1`, the Potency result was “inactive”. On to `O=C(Nc1ccccc1F)c1ccc(O)c2ncccc12`, for which the Potency result was “inactive”. Regarding `N#Cc1nc(Nc2cccc([N+](=O)[O-])c2)nc(NC2CCCC2)n1`, the Potency result is “inactive”. As to `COc1ccnc(NC(=S)N2CCN(c3ccc4ccccc4n3)CC2)c1`, the Potency result is “inactive”. Under `Cc1cc(C)nc(NC(=S)N2CCN(c3cccc(Cl)c3Cl)CC2)c1` stands “inactive”. Turning to `COc1ccc(C2Nc3cccc(OC)c3C(=O)N2Cc2ccco2)cc1COc1c(C)cc(NC(C)=O)cc1C` (centres undefined), the Potency entry is “inactive”.

Turning to `Cc1cc2c(s1)c1cnn(Cc3c(Cl)ccc(C)c3F)c(=O)c1n2C`, the Potency entry was “inactive”.

As for `COc1cccc(OC2=NS(=O)(=O)c3ccccc32)c1`, the Potency result is “inactive”. Consider `O=c1c2ccccc2nc2sc(Nc3cccc(Cl)c3)nn12`, for which the Potency result is “inactive”.

With `COc1ccc(OC)c(-c2nnc3n2N=C(c2c(OC)cccc2OC)CS3)c1`, the Potency entry is “inactive”. Take `Cc1cc(-c2nnc3n2CCCCCCC3)c(C)n1-c1ccccc1`: the Potency result is “inactive”. As to `Cc1ccc(OCCn2c(CCNC(=O)c3cccc(Br)c3)nc3ccccc32)cc1`, the Potency result is “inactive”. Regarding `COc1cccc(NC(=S)N2CCN(c3ccc4ccccc4n3)CC2)n1`, the Potency result is “inactive”. In the case of `Cc1ccc(OCCn2c(CCNC(=O)CCc3ccccc3Br)nc3ccccc32)cc1`, the Potency entry was “inactive”.

Regarding `NC(=O)C1CCN(c2nc(-c3ccccc3C(F)(F)F)cs2)CC1`, the Potency entry is “inactive”. Turning to `FC(F)(F)c1cccc(N2CCN(C(=S)Nc3ncnc4ccccc34)CC2)c1`, the Potency entry is “inactive”. Take `S=C(NCCCN(Cc1ccc(Cl)c(Cl)c1)c1ccc(Br)cn1)NCCc1cnc[nH]1`: the Potency result was “inactive”.

As for `COc1ccc(CN2C(=O)c3ccccc3NC2c2ccc(OC)c(COc3ccc(NC(C)=O)cc3)c2)cc1` (centres undefined), the Potency result is “inactive”. Under `CC(=O)Nc1ccc(S(=O)(=O)Nc2cccc3cccnc23)cc1` stands “inactive”.

The record behind these values is PubChem BioAssay (NCATS).
